# Assay outcomes deposited in PubChem BioAssay by several laboratories.
# Only some compounds are listed: those with a hit (about 1.5% of all), similar ones and a draw of the others.
# TPT1 inhibitor: inhibitors of Candida albicans tRNA 2'-phosphotransferase TPT1; actives 0.81% (n = 300,000); AID 1962; inhibition, % at 5 µM; recombinant caTPT1, FP RNA substrate dephosphorylation;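 active means inhibition above the mean of all tested compounds plus 3 SD, set per screening campaign, cut at about 24% in these data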;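 further: plate controls were DMSO alone for no effect and ferristatin control at 100 nM for full effect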
# IDE cell inh: cellular human IDE inhibition. actives 0.41% (n = 320,000). P14735. HEK cells, FAbetaB cleavage, fluorescence polarization. inhibition, % at 5.59 µM. AID 434962;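 active means percent inhibition above the average of all tested compounds plus 3 SD, set per screening campaign, cut at about 16% in these data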;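 further: IDE supplied by intact live HEK cells; FP after avidin binding of uncleaved biotin substrate so inhibition keeps polarization high; 0% = DMSO wells and 100% = 60 µM reference IDE inhibitor Ii1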
# Target sequence (P14735 whole entry, looked up): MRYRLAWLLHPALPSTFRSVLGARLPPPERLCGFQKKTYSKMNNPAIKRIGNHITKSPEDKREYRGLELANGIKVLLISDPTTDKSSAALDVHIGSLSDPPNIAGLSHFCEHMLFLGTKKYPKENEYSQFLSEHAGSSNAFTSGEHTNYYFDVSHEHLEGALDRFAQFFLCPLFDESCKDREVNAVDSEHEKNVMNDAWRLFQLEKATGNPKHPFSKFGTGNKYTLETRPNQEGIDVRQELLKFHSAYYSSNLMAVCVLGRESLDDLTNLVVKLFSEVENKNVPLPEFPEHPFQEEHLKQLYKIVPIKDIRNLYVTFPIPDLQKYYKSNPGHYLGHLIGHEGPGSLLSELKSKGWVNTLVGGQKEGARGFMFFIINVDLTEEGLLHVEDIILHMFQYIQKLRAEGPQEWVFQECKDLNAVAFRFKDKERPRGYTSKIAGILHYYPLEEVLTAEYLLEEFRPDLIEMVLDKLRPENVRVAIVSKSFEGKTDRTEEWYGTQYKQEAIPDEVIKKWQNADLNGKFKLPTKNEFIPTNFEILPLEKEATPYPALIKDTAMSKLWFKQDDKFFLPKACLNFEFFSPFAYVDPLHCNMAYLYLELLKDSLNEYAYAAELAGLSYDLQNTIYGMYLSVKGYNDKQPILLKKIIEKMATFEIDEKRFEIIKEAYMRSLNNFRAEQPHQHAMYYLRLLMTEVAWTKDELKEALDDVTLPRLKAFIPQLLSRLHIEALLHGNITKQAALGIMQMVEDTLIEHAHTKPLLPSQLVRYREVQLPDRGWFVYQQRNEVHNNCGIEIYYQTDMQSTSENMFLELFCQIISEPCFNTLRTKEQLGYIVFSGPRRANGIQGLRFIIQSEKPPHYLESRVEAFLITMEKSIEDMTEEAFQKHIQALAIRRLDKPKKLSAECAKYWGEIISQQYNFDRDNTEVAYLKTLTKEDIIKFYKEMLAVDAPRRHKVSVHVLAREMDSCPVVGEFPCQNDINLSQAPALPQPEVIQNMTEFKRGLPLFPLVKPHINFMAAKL
# RTF Ca sens inh: cardiac RTF calcium desensitization; P19429+P45379; IANBD-labeled cardiac RTF, Ca2+ fluorescence; inhibition, % at 7.15 µM; actives 0.12% (n = 340,000); AID 493244;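 active means inhibition above the mean inhibition of all tested compounds plus 3 SD, cut at about 17% in these data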;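 further: assay run at fixed EC70 calcium of 1.6 mM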
# CRFR2-BP ag: agonists of human CRF-binding protein/CRF-R2 receptor complex | actives 0.46% (n = 350,000) | AID 588473 | activation, % at 13.2 µM | HEK293 CRF-R2/CRF-BP, calcium dye fluorescence (FLIPR); percent of saturating CRF peptide response;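 active means activation of at least 50%, plus an integration ratio under a set limit after plate pattern correction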;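 further: plate controls were neutral control wells without compound for no effect and CRF at EC100 for full effect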
# cardiac RTF act: increases calcium sensitivity of human cardiac regulated thin filaments; P19429+P45379; IANBD-labeled TnC RTF fluorescence at EC20 calcium; 0% EC20 calcium, 100% full calcium; activation, % at 7.2 µM; actives 0.24% (n = 340,000); AID 493008;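 active means activation above the mean over all tested compounds plus 3 SD, cut at about 30% in these data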;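 further: rise in fluorescence read as greater calcium sensitivity of cardiac thin filaments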
# IDE cell activ: activators of human insulin-degrading enzyme in cells; activation, % at 5.96 µM; P14735; HEK cells, FAbeta-B cleavage, fluorescence polarization; 0% vehicle, 100% cell-free pure enzyme wells; actives 0.073% (n = 340,000);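 active means activation above the mean of all tested compounds plus 3 SD, set per screening campaign, cut at about 17% in these data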
# Numbers without * were called inactive; . = not tested or not shown.
SMILES,TPT1 inhibitor,IDE cell inh,RTF Ca sens inh,CRFR2-BP ag,cardiac RTF act,IDE cell activ
CCCCn1c(Nc2ccccc2)nc2ccccc21,-3,-8,3,0,-4,4
CC(C)N1CCc2c(sc(NC(=O)CN3C(=O)c4ccccc4C3=O)c2C(N)=O)C1,1,-9,-4,5,-2,7
Cn1c(SCc2nc(-c3ccccc3)no2)nnc1-c1cccs1,-1,12,-10,-2,4,-12
CC(Oc1ccc(Cl)cc1)C(=O)NNC(=S)NC(=O)c1ccco1 (stereo not given),-3,0,-2,135*,-1,0
CC(C)S(=O)(=O)N1CCN(c2ccnc3cc(Cl)ccc23)CC1,0,23*,.,-3,.,.
CCOc1ccc(NC(=O)CN2C(=O)NC(C)(c3ccc(OC(F)F)cc3)C2=O)cc1 (stereo not given),-2,3,-4,74*,-6,0
COc1ccc(/C=N/Nc2ncnc3c2[nH]c2ccc(C)cc23)c(OC)c1OC,2,39*,.,-1,.,.
COc1ccccc1NC(=O)c1ccc(CSc2ncccn2)cc1,-2,-1,.,.,.,.
CCc1ccc(-c2nc(CS(=O)CC(=O)NC3CC3)c(C)o2)cc1 (stereo not given),0,-15,-3,-2,2,1
O=C(Nc1ccccc1C(=O)Nc1nnc(C(F)(F)F)s1)c1ccccc1,2,0,0,60*,-4,3
COc1cc(N2N=C(c3ccccc3)CC2c2ccccc2)c(C=O)cc1C=O (stereo not given),-6,-4,2,4,-7,5
Cc1cc(NC(=O)CN2C(=O)NC(C)(c3ccc(OC(F)F)cc3)C2=O)no1 (stereo not given),0,6,0,78*,-2,0
O=C(NN1C(=O)/C(=C/c2cc([N+](=O)[O-])ccc2O)SC1=S)c1ccccc1O,53*,-3,.,.,.,.
COc1ccc2c(c1)c(CC(=O)Nc1ccccc1OC)c(C)n2C(=O)c1ccc(Cl)cc1,0,3,2,2,-4,3
O=C(OCC(=O)N1N=C(c2ccc(Cl)cc2)CC1c1ccco1)c1ccco1 (stereo not given),2,2,-3,240*,4,2
Cc1cc(NC(=O)c2cncc(Br)c2)ccc1NC(=O)c1cc2ccccc2o1,0,-1,-2,-2,0,18*
O=[N+]([O-])c1ccc(-c2ccc(/C=N/Nc3nc(N4CCCCC4)nc(N4CCCCC4)n3)o2)cc1,.,.,.,69*,.,.
COc1ccc(Cn2c(-c3ccc(C)cc3)c[n+]3ccccc23)cc1,1,6,0,0,0,5
CCCCOc1ccc(C2=NNC(=O)CC2)cc1,1,-1,-13,0,-2,4
O=C(CN1C(=O)/C(=C/c2ccco2)SC1=S)Nc1ccc(O)c(C(=O)O)c1,12,6,3,2,-12,-2
CC1=C(C)/C(=N\OS(=O)(=O)c2ccccc2)C=CC1=O,3,4,-3,57*,-4,-1
CC(C)CC(=NNC(=O)c1ccncc1)c1cc(Cl)ccc1O,.,.,-6,150*,5,-59
COCCN1Cc2cccc(C(=O)Nc3cc(OC)ccc3OC)c2C1=O,0,-1,7,61*,4,2
O=C(O)C(Cc1ccccc1)N1C(=O)/C(=C/c2cccs2)SC1=S (stereo not given),.,.,.,4,.,.
CCOC(=O)/C(C#N)=C\c1ccc(O)c(OC)c1,9,-2,-2,0,-5,1
CCNc1cccc2c1C(=O)N(C)C2=O,-86,-7,-67,50,46*,6
O=C(/C=C/c1ccccc1)c1cc(Br)ccc(=O)c1O,17,-1,-7,0,-2,3
